Results reported in the supplement of paper PMC12645437, “Orthogonal IMiD-Degron Pairs Induce Selective Protein Degradation in Cells” (ACS Chemical Biology, 2025).
The full ranking holds about 8,300 sequences; the median of “log2 fold change of degron read counts, EGFP-low vs EGFP+ sorted cells (limma voom), compound-induced degradation” is about -1.1, and the highest 2% start at about 3.2. The entries come from a sample that favours the highest values as a whole.

T1: CRBN, Q96SW2
T1 chain: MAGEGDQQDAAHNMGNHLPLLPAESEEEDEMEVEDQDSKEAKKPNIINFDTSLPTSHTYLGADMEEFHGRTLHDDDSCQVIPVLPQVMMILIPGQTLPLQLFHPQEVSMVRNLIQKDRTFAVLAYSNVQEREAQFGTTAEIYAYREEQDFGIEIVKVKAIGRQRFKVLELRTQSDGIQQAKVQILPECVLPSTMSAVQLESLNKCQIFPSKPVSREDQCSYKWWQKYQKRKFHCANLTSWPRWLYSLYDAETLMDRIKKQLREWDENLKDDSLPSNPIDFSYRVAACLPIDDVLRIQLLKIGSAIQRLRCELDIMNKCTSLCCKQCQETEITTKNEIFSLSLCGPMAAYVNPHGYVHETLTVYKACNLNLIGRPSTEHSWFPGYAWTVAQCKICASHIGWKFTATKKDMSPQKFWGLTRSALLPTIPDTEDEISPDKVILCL


Molecular target: T1, CRBN, Q96SW2
Assay: log2 fold change of degron read counts, EGFP-low vs EGFP+ sorted cells (limma voom), compound-induced degradation; higher = more compound-induced degradation of the degron-EGFP fusion; degrons are variants of IKZF1/3 zinc finger 2; compound dose not given here
Details: Jurkat, 18 h
Experimental: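 Pooled library of 8380 IKZF3 ZF2 degron mutants (positions 146-167 varied within the IKZF3 130-189 degron; only the varied core is printed, flanks not printed) fused to EGFP with IRES-mCherry, lentivirally expressed in Jurkat cells. mCherry+ cells were treated with one IMiD compound for 18 h (dose not stated) and FACS-sorted into EGFP-low and EGFP+ populations. Degron sequences were counted by NGS, and log2FC (EGFP-low vs EGFP+) was estimated by limma voom over 3 biological replicates.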

[1] = compound: compound 19 (5-tert-butyl-thalidomide)
[2] = compound: compound 22 (5-morpholino-thalidomide)
[3] = compound: compound 33 (diphenyl IMiD analogue)
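Further: pooled lentiviral library of zinc finger degron-EGFP fusions in mCherry-positive Jurkat cells, FACS-sorted after compound exposure, with degron abundance counted by next-generation sequencing.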

Sequence | log2 fold change of degron read counts [1] | log2 fold change of degron read counts [2] | log2 fold change of degron read counts [3] | log2 fold change of degron read counts (compound: thalidomide)
FDCDQCGAEFTQKGNLLRHIKL [46F_47D_49D_50Q_52G_53A_54E_55F_67L_, Q9UKT9] | -3.44 | -3.7 | -3.04 | -3.25
FVCEVCGAFFTQKGNLLRHIKL [46F_47V_49E_50V_52G_53A_54F_55F_67L_, Q9UKT9] | -0.979 | -0.472 | 1.09 | 0.698
FDCPQCGAMFTQKGNLLRHIKL [46F_47D_49P_50Q_52G_53A_54M_55F_67L_, Q9UKT9] | -2.55 | -2.86 | -1.76 | -1.75
FFCNQCGRSFTQKGNLLRHIKL [46F_47F_49N_50Q_52G_53R_54S_55F_67L_, Q9UKT9] | -2.31 | -2.35 | -2.54 | -2.53
FYCDQCGAEFTQKGNLLRHIKL [46F_47Y_49D_50Q_52G_53A_54E_55F_67L_, Q9UKT9] | -1.15 | -2.26 | -1.96 | -3.08
FNCPICGHAFTQKGNLLRHIKL [46F_47N_49P_50I_52G_53H_54A_55F_67L_, Q9UKT9] | -1.92 | -2.91 | -2.41 | -1.74
FWCPICGAEFTQKGNLLRHIKL [46F_47W_49P_50I_52G_53A_54E_55F_67L_, Q9UKT9] | 2.47 | 2.5 | 1.96 | 0.113
FDCNQCGHAFTQKGNLLRHIKL [46F_47D_49N_50Q_52G_53H_54A_55F_67L_, Q9UKT9] | -2.71 | -2.67 | -2.47 | -2.94
FKCDICGAEFTQKGNLLRHIKL [46F_47K_49D_50I_52G_53A_54E_55F_67L_, Q9UKT9] | -3.02 | -3.75 | -4.07 | -2.58
FKCSVCGHVFTQKGNLLRHIKL [46F_47K_49S_50V_52G_53H_54V_55F_67L_, Q9UKT9] | -3.06 | -3.01 | -3.11 | -3.07
FWCEQCGAQFTQKGNLLRHIKL [46F_47W_49E_50Q_52G_53A_54Q_55F_67L_, Q9UKT9] | 0.92 | 2.94 | 0.838 | -0.633
FECPICGACFTQKGNLLRHIKL [46F_47E_49P_50I_52G_53A_54C_55F_67L_, Q9UKT9] | 0.233 | -0.321 | 2.66 | 2.94
FHCPICGACFTQKGNLLRHIKL [46F_47H_49P_50I_52G_53A_54C_55F_67L_, Q9UKT9] | 2.71 | 2.64 | 2.08 | 0.899
FGCPICGACFTQKGNLLRHIKL [46F_47G_49P_50I_52G_53A_54C_55F_67L_, Q9UKT9] | 3.9 | 2.82 | 2.74 | 1.24
FKCPICGACFTQKGNLLRHIKL [46F_47K_49P_50I_52G_53A_54C_55F_67L_, Q9UKT9] | -0.511 | -2.33 | -2.58 | -0.71
FFCPICGACFTQKGNLLRHIKL [46F_47F_49P_50I_52G_53A_54C_55F_67L_, Q9UKT9] | 3.22 | 3.44 | 2.28 | 1.16
FRCPICGACFTQKGNLLRHIKL [46F_47R_49P_50I_52G_53A_54C_55F_67L_, Q9UKT9] | -0.121 | 0.343 | 1.61 | 1.35
LQCEICGFFCTQKGNLLRHIKL [46L_47Q_49E_50I_52G_53F_54F_55C_67L_, Q9UKT9] | -0.636 | -0.227 | 0.554 | 1.77
